# Assay results reported in article PMC5540273 (PLoS ONE, 2017).
# How the values were obtained:
# Details in all cases: concentration: 1 μM, replicates: in singlicate; n = 1
# FLT3-autoinhibited = test system: FLT3-autoinhibited
# FLT3 = test system: FLT3
# FLT4 = test system: FLT4
# FRK = test system: FRK
# FYN = test system: FYN
# GAK = test system: GAK
# GCN2(Kin.Dom.2,S808G) = test system: T1, GCN2(Kin.Dom.2,S808G)
# T1 construct: gene EIF2AK4
# GRK1 = test system: GRK1
# GRK2 = test system: T2, GRK2
# T2 construct: gene ADRBK1
# GRK3 = test system: T3, GRK3
# T3 construct: gene ADRBK2
# GRK4 = test system: GRK4
# GRK7 = test system: GRK7
# GSK3A = test system: GSK3A
# GSK3B = test system: GSK3B
# HASPIN = test system: T4, HASPIN
# T4 construct: gene GSG2
# HCK = test system: HCK
# HIPK1 = test system: HIPK1
# HIPK2 = test system: HIPK2
# HIPK3 = test system: HIPK3
# HIPK4 = test system: HIPK4
# 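Note: KINOMEscan kinase panel screen.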
SMILES,%Inh (FLT3-autoinhibited),%Inh (FLT3),%Inh (FLT4),%Inh (FRK),%Inh (FYN),%Inh (GAK),"%Inh (GCN2(Kin.Dom.2,S808G))",%Inh (GRK1),%Inh (GRK2),%Inh (GRK3),%Inh (GRK4),%Inh (GRK7),%Inh (GSK3A),%Inh (GSK3B),%Inh (HASPIN),%Inh (HCK),%Inh (HIPK1),%Inh (HIPK2),%Inh (HIPK3),%Inh (HIPK4)
Nc1nc(-c2ccc3c(N)n[nH]c3c2)cc(N2CCCC2)n1 [GSK2227430],0%,0%,0%,0%,0%,0%,0%,0%,0%,0%,0%,0%,0%,0%,0%,0%,5%,0%,0%,0%
COc1ccc(CNC(=O)NC2CCN(c3ccnc(Nc4ccc(OC)cc4)n3)C2)cc1 (stereo not shown) [GSK1379727],0%,7%,0%,0%,38%,0%,11%,0%,0%,48%,4%,0%,0%,0%,19%,0%,0%,40%,23%,0%
CN(C(=O)c1ccc(-c2cc(-c3c[nH]nc3-c3ccccn3)ccn2)cc1)C1CCOCC1 [GW810083],0%,8%,0%,6%,1%,9%,2%,10%,18%,18%,4%,0%,0%,4%,0%,0%,22%,25%,0%,0%
c1ccc(-c2cc(-c3c[nH]nc3-c3ccccn3)ccn2)cc1 [GW576604],0%,0%,0%,0%,20%,78%,1%,0%,0%,17%,0%,0%,11%,0%,16%,0%,0%,0%,15%,6%
CN1c2ccc(NCc3ccc(F)cc3)cc2-c2c(cnn2C)S1(=O)=O,24%,12%,0%,10%,12%,0%,0%,11%,0%,0%,0%,0%,22%,0%,37%,8%,6%,0%,0%,0%
NS(=O)(=O)c1cccc(-c2ccc3nccc(-c4cccc(S(N)(=O)=O)c4)c3c2)c1 [GW867253],0%,0%,0%,0%,0%,14%,3%,27%,0%,0%,26%,0%,0%,52%,64%,20%,37%,29%,27%,0%
O=C(NCCCN1CCOCC1)c1cccc(Nc2nccc(Nc3ccc(Oc4ccccc4)cc3)n2)c1 [GW663929],33%,90.7%,4%,48%,93.5%,33%,36%,8%,0%,20%,0%,0%,21%,0%,0%,96.9%,14%,0%,0%,5%
COc1ccc(COc2cc(-n3cnc4ccccc43)sc2C(N)=O)cc1 [GSK1024304],0%,4%,1%,0%,16%,17%,0%,0%,0%,10%,1%,0%,14%,0%,0%,0%,18%,18%,21%,8%
COc1cc2c(cc1OC[C@@H](O)CO)ncc1c3ccc(C#N)cc3[nH]c21,90%,97.5%,7%,0%,0%,98.9%,82%,16%,13%,0%,73%,5%,0%,0%,91.2%,4%,94.4%,98%,94.2%,47%
Fc1ccc(-c2ncn(CCCN3CCOCC3)c2-c2cccnc2)cc1 [SB-211743],0%,9%,0%,0%,0%,2%,8%,16%,0%,7%,14%,0%,24%,20%,41%,34%,38%,0%,18%,4%
N#Cc1ccc(-c2cc(-c3c[nH]nc3-c3ccccn3)ccn2)cc1 [GW693028],0%,0%,0%,25%,0%,69%,0%,0%,0%,70%,3%,0%,12%,4%,0%,0%,0%,0%,0%,0%
